Laboratory results: PubChem BioAssay AID1851 (National Center for Advancing Translational Sciences (NCATS), 2009)
The campaign covered roughly 16,000 compounds. About 2,600 (16%) were called active. Roughly 20% stayed inconclusive and do not appear here. Not all results are given here. Unmarked numbers belong to inactive results. The call rests on the fitted dose curve; in most records, active means well fitted curve in the direction sought with a large enough effect; inconclusive means small, poorly fitted or top-dose-only effect, or effect the other way; inactive means no such curve, though single readings can be large or run the other way.

Molecular target: Cytochrome P450 2D6 (Homo sapiens) (UniProt P10635)
Experiment: Cytochrome panel assay with activity outcomes
Conditions: recombinant CYP, pro-luciferin dealkylation, luminescence, p450-cyp2d6; series mostly up to 57.1 µM
On the % scale 0 is the no-effect control and ±100 the full control effect.

Chain of Cytochrome P450 2D6 (Homo sapiens) (P10635 whole entry, looked up): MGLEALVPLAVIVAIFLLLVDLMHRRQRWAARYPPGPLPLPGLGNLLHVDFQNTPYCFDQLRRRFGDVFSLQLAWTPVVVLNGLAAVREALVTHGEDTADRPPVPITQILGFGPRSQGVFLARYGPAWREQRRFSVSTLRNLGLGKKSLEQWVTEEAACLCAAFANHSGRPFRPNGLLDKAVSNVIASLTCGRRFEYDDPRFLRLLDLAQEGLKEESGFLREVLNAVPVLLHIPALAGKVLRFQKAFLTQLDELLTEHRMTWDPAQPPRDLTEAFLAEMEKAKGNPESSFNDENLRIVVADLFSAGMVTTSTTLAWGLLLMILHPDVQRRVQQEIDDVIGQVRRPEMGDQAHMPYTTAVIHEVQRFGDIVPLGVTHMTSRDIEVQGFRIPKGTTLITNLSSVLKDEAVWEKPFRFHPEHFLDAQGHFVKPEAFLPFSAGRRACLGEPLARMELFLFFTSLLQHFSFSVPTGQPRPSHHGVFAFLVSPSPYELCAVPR

Row | SMILES | AC50 | activity, negative = inhibition
1 | CC(=O)OC[C@@H]1O[C@@H](O/N=C2/C[C@@H](O)[C@@H](O)[C@@H]3[C@@H]4C(=O)N(Cc5ccccc5)C(=O)[C@H]4CC[C@H]23)[C@H](OC(C)=O)[C@H](OC(C)=O)[C@@H]1OC(C)=O | 3.16 µM (active) | –
2 | CCOc1cc(CN2CCN(c3ccc(C(C)=O)cc3)CC2)ccc1OC | inactive | –
3 | CCCCCOc1ccc(C(=O)NCC2(c3ccccc3)CCOCC2)cc1 | 17.8 µM (active) | –
4 | CC(=O)Nc1ccc2c(c1)OCCOCCOc1cc(NC(C)=O)ccc1OCCOCCOCCO2 | inactive | –
5 | CN(CCC(=O)O)S(=O)(=O)c1ccccc1 | – | 4.74% [at 11.4 µM]
6 | CN(C)Cc1ccccc1-c1nccc(NCc2cccs2)n1 | 1.58 µM (active) | –
7 | CCOC(=O)CC1C(=O)NCCN1S(=O)(=O)c1ccc(Cl)c(Cl)c1 (centres undefined) | inactive | –
8 | Cc1occc1C(=O)NNC(=O)c1ccc(F)cc1 | inactive | –
9 | CCOC(=O)/C(C(N)=NCCCO)=C(/O)c1ccccc1 | inactive | –
10 | CC1(C)OC(=O)C(=CNc2cccc(O)c2)C(=O)O1 | inactive | –
11 | O=C(c1ccncc1)N1CCC2(CCCN(Cc3ccccc3)C2)CC1 | inactive | –
12 | COc1cccc2c1[C@@H]1CN(CCCCn3c(=O)[nH]c4c(sc5ncc(-c6ccccc6)nc54)c3=O)C[C@H]1CO2 | 31.6 µM (active) | –
13 | O=C(Nc1cccc(F)c1)N1CCCC2(CCN(S(=O)(=O)c3ccccc3)CC2)C1 | 12.6 µM (active) | –
14 | COc1ccccc1N1CCN(CCCCNC(=O)c2ccc(-c3ccc(C(C)=O)cc3)cc2)CC1 | inactive | –
15 | CC[n+]1c(/C=C/Nc2ccccc2)oc2ccccc21 | 1.41 µM (active) | –
16 | Cn1c(CNS(=O)(=O)c2ccc(F)cc2)n[nH]c1=S | inactive | –
17 | O=C(N/C(=C/c1ccco1)C(=O)N1CCCCCC1)c1cccs1 | inactive | –
18 | Cc1ccccc1C(=O)NN(C)c1nc2ccccc2nc1C(F)(F)F | inactive | –
19 | O=c1c(CCc2ccccc2)nc2cnc(Oc3cccc(Cl)c3)nc2n1C[C@H]1CCCO1 | inactive | –
20 | Cc1nc2cccc([N+](=O)[O-])c2n1CCCN(C)C | – | 3.67% [at 11.4 µM]
21 | Cc1cc(NC(=O)c2c([N+](=O)[O-])c(C)nn2C)no1 | inactive | –
22 | CCN(CC)C(=O)CSc1nnc(-c2ccco2)n1N | inactive | –
23 | COc1ccccc1NC(=S)NNC(=O)c1c(Cl)c(C)nn1C | inactive | –

Row | SMILES | AC50 | activity, negative = inhibition
24 | COc1ccccc1NC(=O)c1sc2ncn(Cc3ccccc3C)c(=O)c2c1C | inactive | –
25 | COc1ccc(NC(=O)N2CCCC3(CCN(C(=O)c4cc(C(F)(F)F)cc(C(F)(F)F)c4)CC3)C2)cc1 | inactive | –
26 | O=C(c1ccc(Cl)cc1)N1CCN(C(=O)c2ccco2)CC1 | inactive | –
27 | COc1ccc(-n2cnc3sc(-c4ccccc4)cc3c2=O)cc1 | inactive | –
28 | Fc1ccc(Cn2c(SCc3ccc(F)c(C(F)(F)F)c3)nnc2C(F)(F)F)cc1 | 15.8 µM (active) | –
29 | CCOC(=O)C(=CNc1ncccc1C)C(=O)OCC | 8.91 µM (active) | –
30 | Cc1onc(-c2c(Cl)cccc2Cl)c1C(=O)Nc1ccc2c(c1)OCO2 | 7.08 µM (active) | –
31 | O=C(O)/C=C/C(=O)Nc1ccccc1-c1ccccc1 | inactive | –
32 | CCCNC1CCS(=O)(=O)C1 (centres undefined) | inactive | –
33 | COC(=O)c1ccccc1NC(=O)C1CCN(C(=O)c2ccc(OC)cc2)CC1 | inactive | –
34 | CCCCNC(=O)C1CCN(Cc2ccccn2)CC1 | 8.91 µM (active) | –
35 | Oc1cc(O)c2c(c1)O[C@H](c1ccc(O)c(O)c1)[C@H](O)C2 | inactive | –
36 | COc1ncc2ncc(=O)n(Cc3ccc(F)cc3)c2n1 | inactive | –
37 | Cn1c(=O)c(CCc2ccccc2)nc2cnc(Nc3ccccc3)nc21 | inactive | –
38 | CCC1CC(CSc2ncn[nH]2)OC1=O (centres undefined) | inactive | –
39 | COCCNC(=O)CCn1nc(-c2ccc(Cl)cc2)ccc1=O | inactive | –
40 | O=c1c(-c2ccc(F)cc2)nc2cnc(N3CCOCC3)nc2n1C[C@H]1CCCO1 | inactive | –
41 | CC(C)(Oc1ccc(CCNC(=O)c2ccc(Cl)cc2)cc1)C(=O)O | – | 4.92% [at 25.6 µM]
42 | O=c1c(-c2ccc(F)cc2)nc2cncnc2n1C1CC1 | inactive | –
43 | COc1ccc(CCNC(=O)c2ccc3c(=O)n(Cc4ccco4)c(=S)[nH]c3c2)cc1OC | inactive | –
44 | COc1ccc(Oc2ncc3nc(C)c(=O)n(C)c3n2)cc1 | inactive | –
45 | Oc1c([C@H](Nc2ccccn2)c2ccccc2)ccc2cccnc12 | 0.316 µM (active) | –
46 | CCOCC(=O)Nc1cc(-c2cn3cccnc3n2)ccc1C | inactive | –

Row | SMILES | AC50 | activity, negative = inhibition
47 | Cc1cc(C)c(C(N)=O)c(NC(=O)Nc2ccccc2)n1 | inactive | –
48 | COc1cc(OC)c(C2C(C(=O)Nc3ccc(C)cc3C)=C(C)Nc3ncnn32)cc1OC (centres undefined) | inactive | –
49 | COC(=O)C1CCC(C)(C(=O)Nc2ccccc2)C1(C)C (centres undefined) | inactive | –
50 | COc1ccc(S(=O)(=O)n2ccc(-c3cnc(-c4ccccc4)s3)n2)cc1 | inactive | –
51 | Cc1ccc(C)n1NC(=O)c1ccccc1 | inactive | –
52 | Cc1cc(NC(=O)c2c([N+](=O)[O-])cnn2C)no1 | inactive | –
53 | CCCCC[C@H](O)c1cccc(OCc2ccc3ccccc3n2)c1 | inactive | –
54 | COc1ccc(/C=C/C(=O)Nc2nc(C)cc(C)n2)cc1OC | inactive | –
55 | CCN1CCCC1CNC(=O)C1c2cc(OC)c(OC)cc2C(=O)N(C)C1c1cccnc1 (centres undefined) | inactive | –
56 | COc1ccc(S(=O)(=O)Nc2ccc(S(=O)(=O)N3CCCCC3)cc2)cc1C | inactive | –
57 | COc1cccc([C@@H]2Oc3ccc(Br)cc3C(=O)[C@H]2O)c1 | 3.16 µM (active) | –
58 | O=C(c1cccc(F)c1)N1CCC2(CC1)CCN(c1cccc(-c3ccccc3)c1)CC2 | inactive | –
59 | CC(C)(C)CC(C)(C)c1ccc(OCOCCOCCO)c(Cc2cc(C(C)(C)CC(C)(C)C)cc(Cc3cc(C(C)(C)CC(C)(C)C)ccc3OCOCCOCCO)c2OCOCCOCCO)c1 | inactive | –
60 | CCOc1[nH]n(-c2ccc(Cl)cc2)c(=O)c1C=Nc1ccc(Cl)cc1 | inactive | –
61 | CC(C)(C)NC(=O)Cn1cnc([N+](=O)[O-])n1 | inactive | –
62 | O=C(NCCCN1CCN(c2cccc(Cl)c2)CC1)C1CCC(=O)N1Cc1ccccc1Cl (centres undefined) | 5.01 µM (active) | –
63 | Cc1sc2nc(SCc3nc(-c4cccs4)no3)n(-c3ccccc3)c(=O)c2c1C | inactive | –
64 | CS(=O)(=O)Nc1cccc(-c2ccc3ncnc(N4CCOCC4)c3c2)c1 | inactive | –
65 | CCCCn1c(SCC(N)=O)nc2ccc(N3CCOCC3)cc2c1=O | inactive | –
66 | c1cncc(-c2nc(NCc3cccs3)c3ccccc3n2)c1 | 6.31 µM (active) | –
67 | Cc1cccc(CNc2nc(-c3ccc4c(c3)OCO4)nc3ccccc23)c1 | 20 µM (active) | –
68 | N#Cc1ccc(CN2CCCC3(CCN(C(=O)c4cccc(F)c4)CC3)C2)cc1 | inactive | –
69 | Cc1c(NC(=O)Nc2c(Cl)cccc2Cl)c(=O)n(-c2ccccc2)n1C | – | -4.06% [at 11.4 µM]
